Data reported in PubChem BioAssay AID1240 (Sanford-Burnham Center for Chemical Genomics, 2008).
About 800 (1.6%) of roughly 50,000 compounds showed an effect of 50% or more. The sample holds strong results, similar compounds and a random draw of the others, so the mix is not that of the screen.

Target: Bcl-2-like protein 10 (Homo sapiens) (UniProt Q9HD36)
Experiment: Phenotype converters, Bcl-B/TR3 peptide binding displacement, primary biochemical FP (AID 1240);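 also: 0% = Bcl-B with tracer peptide and DMSO and 100% = tracer peptide lacking Bcl-B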
Conditions: GST-Bcl-B / FITC-TR3 peptide fluorescence polarization; stronger effect = higher value; compound at 3.75 mg/L

Sequence of Bcl-2-like protein 10 (Homo sapiens) (Q9HD36 whole entry, looked up): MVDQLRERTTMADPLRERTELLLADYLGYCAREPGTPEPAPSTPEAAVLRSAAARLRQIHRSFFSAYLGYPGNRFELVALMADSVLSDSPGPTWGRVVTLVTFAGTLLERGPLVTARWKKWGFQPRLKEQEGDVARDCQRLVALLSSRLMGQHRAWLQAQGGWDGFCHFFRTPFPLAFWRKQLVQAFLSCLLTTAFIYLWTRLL

Row | SMILES | displacement
1 | Cc1ccc(-c2csc(/C(C#N)=C\c3ccc(C)s3)n2)cc1 | -2.9%
2 | CN1CCO/C1=C(C#N)\C=C1/C(=O)N(c2c(Cl)cccc2Cl)c2ccccc21 | 67.6%
3 | COc1ccc(N2C(=O)/C(=C\C(Br)=C\c3ccccc3)SC2=S)cc1 | 5.6%
4 | CCOC(=O)C1=C(C)N=c2s/c(=C\c3ccccc3Cl)c(=O)n2C1c1ccc(OC)c(OC)c1 (configuration not stated) | 106%
5 | Cc1ccc2nsnc2c1NC(=O)c1ccc(-c2ccc([N+](=O)[O-])cc2)o1 | 16.6%
6 | Cc1no[n+]([O-])c1COc1ccccc1/C=C1\N=C(c2ccccc2)OC1=O | -3.2%
7 | CCn1cc(/C=C2\C(=O)NC(=O)N(c3ccc(Cl)cc3)C2=O)c2ccccc21 | -18.6%
8 | NC1=NC(=O)/C(=C/c2ccc(-c3ccc([N+](=O)[O-])cc3Br)o2)S1 | -5.3%
9 | COc1ccc(CCN2C(=O)/C(=C\c3ccc(C(C)C)cc3)SC2=S)cc1OC | -0.4%
10 | CC(=O)Nc1ccc(-c2nc3ccc(C)cc3s2)cc1 | -3.9%
11 | CC(=O)Oc1ccc(/C=c2\sc3nc4ccccc4n3c2=O)cc1 | 28%
12 | O=C(CNc1ccc2ccccc2c1)N/N=C/c1ccc(Br)c([N+](=O)[O-])c1 | -4.4%
13 | O=C(NCCO)/C(=C/c1cccc([N+](=O)[O-])c1)NC(=O)c1cccs1 | 0%
14 | O=C(Nc1cccc2ccccc12)c1cc(-c2ccco2)nc2ccccc12 | 34.2%
15 | CS(=O)(=O)N(CC(=O)O)c1ccc(F)cc1 | 6.7%
16 | c1ccc2c(c1)nc(N1CCOCC1)c1ccccc12 | -0.6%
17 | O=c1[nH]c(=O)n(Cc2ccc(F)cc2)c(O)c1/C=C1\C=Nc2ccccc21 | 51.3%
18 | CC1(C)Cc2ccccc2-c2nnc(-c3cccs3)n21 | -8.6%
19 | CSc1ccc(/C=C(/C#N)C(=O)Nc2cccc(Br)c2)cc1 | 80.3%
20 | COc1ccc(/C=C2\C(=O)NC(=O)N(c3cccc(Br)c3)C2=O)cc1OC | 120%
21 | Cc1ccc(/C=C/C(=O)Nc2cccc3cccnc23)o1 | 91.4%
22 | COc1cc(/C=C/C(=O)c2ccc(C)cc2)cc(OC)c1OC | 1.6%

Row | SMILES | displacement
23 | CCC1=NN2C(=N)/C(=C/c3ccc(OC)c(OC)c3)C(=O)N=C2S1 | -1.4%
24 | COc1ccc(-c2nc3cc(N)ccc3o2)cc1OC | 2.7%
25 | CC1=C(C(=O)OC2CCCCC2)C(c2ccc(N(C)C)cc2)NC(=O)N1 (configuration not stated) | 99.1%
26 | COc1ccc(NC(=O)C(=O)NCc2ccc(C)cc2)c(OC)c1 | 10.4%
27 | O=C(O)c1ccc(-c2ccc(C=C3C(=O)c4ccccc4C3=O)o2)cc1Cl | 25.2%
28 | CCOC(=O)c1c(-c2ccccc2)oc2cc(Br)c(OC(=O)c3ccco3)cc12 | 8.8%
29 | O=C(/C=C/c1ccccc1)C1=C(O)C(=O)N(c2ccccn2)C1c1ccccc1F (configuration not stated) | 93.5%
30 | COC(=O)C1=C(C)N(c2ccccc2)C(=O)/C1=C\c1ccc(C(=O)OC)cc1 | 130%
31 | N#CC(C#N)=C/C(=C/C(C#N)C#N)c1ccccc1 | 109%
32 | COc1ccc(/C=C2\SC(=NCc3ccccc3)N(Cc3ccccc3)C2=O)cc1C(=O)O | 78%
33 | CC(=O)N(Cc1ccc2c(c1)OCO2)C1CC(=O)N(c2ccc(Br)cc2)C1=O (configuration not stated) | 72.3%
34 | Nc1nnc2c(n1)-c1ccccc1C2=O | 1%
35 | COC(=O)C1=C(C)N(c2ccc(C)c(C)c2)/C(=C/c2ccc(OC)cc2)C1=O | 14.1%
36 | COc1ccc(-n2cnc3cc(Nc4nnc(C)c5ccccc45)ccc32)cc1 | 0.8%
37 | Brc1ccc2nc(N3CCNCC3)nc(-c3ccccc3)c2c1 | -8.1%
38 | c1ccc2nc(NCc3ccncc3)ccc2c1 | -8.8%
39 | N#Cc1c(/N=C/c2cc([N+](=O)[O-])c(N3CCOCC3)cc2N2CCOCC2)sc2c1CCCC2 | 14.5%
40 | CC(C)c1ccc(C2OC3(C(=O)c4ccccc4C3=O)C3C(=O)N(c4ccc(Cl)c(Cl)c4)C(=O)C23)cc1 (configuration not stated) | 4.5%
41 | O=C(Nc1ccc2c(c1)OCCO2)c1cc2ccccc2o1 | -6.3%
42 | CN(C)c1ccc(/C=C/C=C2/SC(N)=NC2=O)cc1 | -17.2%
43 | COc1ccccc1C(=O)Nc1ccc2oc(-c3ccncc3)nc2c1 | 135%
44 | O=c1[nH]c(O)c(C=Nc2ccc(F)c(F)c2)c(=O)[nH]1 | 166%

Row | SMILES | displacement
45 | COCCCNC(=O)CN(c1cccc([N+](=O)[O-])c1)S(=O)(=O)c1ccccc1 | 11.1%
46 | COc1cc(C2C3=C(CC(C)(C)CC3=O)OC3=C2C(=O)CC(C)(C)C3)cc(OC)c1OC(C)=O | -1.3%
47 | CCOc1ccc(N2C(=O)NC(=O)/C(=C/c3cc(Br)c(OCC)c(OC)c3)C2=O)cc1 | -6.7%
48 | CCOc1cccc(C(=O)Nc2cc(-c3nc4cc(C)cc(C)c4o3)ccc2C)c1 | 9.5%
49 | COC(=O)C1=CNC=C(C(=O)OC)C1c1cccc(OCc2ccccc2)c1 | 1.2%
50 | COc1ccc(CN2CCN(Cc3ccncc3)CC2)c(OC)c1 | -16.7%
51 | COc1ccc(CN2CCN(C3CCN(Cc4ccccc4)CC3)CC2)cc1Br | -9.1%
52 | COC(=O)C(C)N(C(=O)c1ccc(C(=O)c2ccccc2)cc1)c1c(C)cccc1C (configuration not stated) | 10.7%
53 | CCCCOc1ccc(C(=O)N2CCN(c3cccc(C)c3C)CC2)cc1 | -8.2%
54 | O=C1NC(=S)N(c2ccc(Cl)cc2)C(=O)C1=Cc1ccsc1 | 8.3%
55 | O=C(COc1ccc(Cl)cc1Br)NNC(=O)c1ccncc1 | -4.5%
56 | O=C(O)c1c(F)c(F)c(F)c(F)c1-c1ccc(Cl)cc1 | 11.8%
57 | COc1ccc(Br)cc1C(=O)Nc1cc2nn(-c3ccc(C)cc3)nc2cc1C | -6.9%
58 | O=C1NC(=O)N(c2ccccc2)C(=O)/C1=C\c1ccc(-c2ccc([N+](=O)[O-])cc2Br)o1 | -14.8%
59 | COCCNC(=O)Cc1ccc(Br)cc1 | 13.1%
60 | COc1cc(/C=C2/SC(=S)N(CC(=O)N3CCOCC3)C2=O)cc(OC)c1OC | 13.2%
61 | COc1ccc(/C=c2/sc3nc(-c4ccc(C(C)(C)C)cc4)nn3c2=O)cc1 | 11.3%
62 | CCOc1cc(/C=C2/C(=O)NC(=O)N(c3ccccc3)C2=O)ccc1OCc1ccc([N+](=O)[O-])cc1 | 75.9%
63 | CCc1c(C)nc2ccc(C)cc2c1SCC(=O)O | 9.8%
64 | COc1ccc(/C=C2\SC(N)=NC2=O)cc1 | 124%
65 | COc1ccc(N2C(=O)/C(=C/c3cn(Cc4ccccc4)c4ccccc34)C(=O)NC2=S)cc1 | 25%
66 | Cc1c(N2C(=O)/C(=C/c3cccs3)SC2=S)c(=O)n(-c2ccccc2)n1C | 8.6%

Row | SMILES | displacement
67 | N#C/C(=C/c1ccc(I)o1)c1ccc(Cl)cc1 | -24.1%
68 | O=C(/C=C/c1ccc(F)cc1)c1nc2ccccc2s1 | -6%
69 | COc1ccc(C2/C(=C(\O)c3ccc(C)cc3)C(=O)C(=O)N2c2nncs2)cc1 (configuration not stated) | 13.6%
70 | COc1ccc(CN2CCN(C3CCC(c4ccccc4)CC3)CC2)c(OC)c1OC (configuration not stated) | -12%
71 | CCOC(=O)C1=C(N)OC2=C(C(=O)CCC2)C1c1ccc(Cl)cc1Cl (configuration not stated) | -2.9%
72 | Cn1nnnc1SCC(=O)Nc1ccc2c(c1)oc1ccccc12 | 87%
73 | Cc1cc(C)c2oc(-c3ccc(NC(=O)c4cccc([N+](=O)[O-])c4C)cc3)nc2c1 | -3.8%
74 | C=CCNC(=O)C1CC(=O)N(c2ccc(C)cc2)C1 (configuration not stated) | -7.4%
75 | COC(=O)CCN1C(=O)/C(=C\c2ccc(C)cc2)SC1=S | 0.6%
76 | Clc1ccc(-c2noc(CCc3ccccc3)n2)cc1 | 13.2%
77 | Brc1ccc(C=NN2CCN(Cc3ccccc3)CC2)cc1 | -17.6%
78 | O=C(/C=C/c1ccccc1)C1=C(O)C(=O)N(c2ccccc2)C1c1ccccc1F (configuration not stated) | 2%
79 | O=S1(=O)CCC(NC(=S)SCCOc2ccccc2OCCO)C1 (configuration not stated) | 6.3%
80 | CN1CCN(CCOCCOc2ccccc2)CC1 | -7.9%
81 | COc1ccc(N2C(=O)NC(=O)/C(=C/c3cccc(OCc4ccccc4F)c3)C2=O)cc1 | 0.1%
82 | CCOC(=O)c1cccc(NC(=O)COc2ccc([N+](=O)[O-])cc2)c1 | 8.1%
83 | CCOC(=O)C1=C(C)N=c2s/c(=C\c3ccc(OC)c(OC)c3OC)c(=O)n2C1c1ccc(Cl)cc1 (configuration not stated) | 152%
84 | COc1cc(/C=C2/SC(=S)N(CCC(=O)O)C2=O)cc(Br)c1O | -13.7%
85 | CSc1ccc(/C=N\NC(=O)COc2ccc(C)cc2)cc1 | 11.8%
86 | CCN(CC)c1ccc(/C=C(\C#N)C(=O)Nc2ccc(OC)cc2)c(OC)c1 | -6.6%
87 | CC(C)C1=NN2C(=N)/C(=C/c3cc(Cl)ccc3OCc3ccccc3)C(=O)N=C2S1 | -7.4%
88 | CCOc1cc(C2NC(=S)NC(C)=C2C(=O)Nc2ccc(Cl)cc2)ccc1O (configuration not stated) | -3.2%

Row | SMILES | displacement
89 | COc1ccc(NC(=S)NC(=O)c2cccs2)cc1 | -9.3%
90 | COc1ccc(C(=O)NNC2=Nc3cccc4cccc2c34)cc1 | -17.1%
91 | Cc1cc(Cl)ccc1NC(=O)Cc1ccccc1 | -10%
92 | Cc1cccc(-c2noc(-c3cccc([N+](=O)[O-])c3C)n2)c1 | 78.9%
93 | COc1ccc(C=C2C(=O)N(c3ccc(C)cc3)C(=S)N(c3ccc(C)cc3)C2=O)cc1C(=O)O | 15%
94 | COc1ccc(C(=O)Nc2ccc(O)c(-c3nc4cc(Cl)ccc4o3)c2)cc1 | 40.1%
95 | Cc1cccc(-c2nc3ccccc3[nH]2)c1 | 10.9%
96 | COc1ccccc1-c1coc2cc(OC(=O)c3cccc(Cl)c3)ccc2c1=O | 6.5%
97 | CCOC(=O)C1=C(O)/C(=C/c2ccccc2)SC1=Nc1ccc([N+](=O)[O-])cc1 | -0.9%
98 | O=C(Nc1ccc2nn(-c3ccc(Cl)cc3)nc2c1)c1ccccc1 | -1.9%
99 | CC(=O)N(Cc1ccc2c(c1)OCO2)C1CC(=O)N(c2cccc(Cl)c2)C1=O (configuration not stated) | 16%
100 | CN1C(=O)NC(=O)/C(=C/c2ccc(-c3ccc(Cl)cc3Cl)o2)C1=O | 72.6%
101 | Cc1c(NC(=O)CCCN2C(=O)/C(=C/c3ccccc3)SC2=S)c(=O)n(-c2ccccc2)n1C | 1.5%
102 | O=C(Cc1ccc(Cl)cc1)Nc1ccc(Cl)cn1 | 8.8%
103 | COc1ccc(/C=C2\SC(=S)N(CCCC(=O)Nc3ncc(Cc4cccc([N+](=O)[O-])c4)s3)C2=O)cc1OC | 59%
104 | N#C/C(=C\c1cn(CC(=O)Nc2ccccc2)c2ccccc12)C(=O)NCc1ccccc1 | 61.2%
105 | Cc1c(-c2nc(-c3ccncc3)no2)cccc1[N+](=O)[O-] | 0.7%
106 | COc1cccc(OCCOc2cccc(/C=c3\sc4nc5ccccc5n4c3=O)c2)c1 | 4.4%
107 | CCCCNc1ccc2c3c(cc(=O)n2C)-c2ccccc2C(=O)c13 | 129%
